This is an account of results in PubChem BioAssay AID485294 (National Center for Advancing Translational Sciences (NCATS), 2010).

Hit rate of the full screen: of about 370,000 compounds, about 150 (0.041%) were called active. A call without a number means that no potency is given here. Not shown: some 14% with an inconclusive outcome. Calls come from the whole dose curve; as a rule, active = well fitted inhibition curve with a large enough effect; inconclusive = small, poorly fitted or top-dose-only effect; inactive = flat fitted curve, though single readings scatter. For the sample, actives were picked, then their nearest neighbours and some compounds at random.
Potency is the fitted concentration of half-maximal effect.

Chain of Beta-lactamase (Escherichia coli (strain K12)) (P00811 whole entry, looked up): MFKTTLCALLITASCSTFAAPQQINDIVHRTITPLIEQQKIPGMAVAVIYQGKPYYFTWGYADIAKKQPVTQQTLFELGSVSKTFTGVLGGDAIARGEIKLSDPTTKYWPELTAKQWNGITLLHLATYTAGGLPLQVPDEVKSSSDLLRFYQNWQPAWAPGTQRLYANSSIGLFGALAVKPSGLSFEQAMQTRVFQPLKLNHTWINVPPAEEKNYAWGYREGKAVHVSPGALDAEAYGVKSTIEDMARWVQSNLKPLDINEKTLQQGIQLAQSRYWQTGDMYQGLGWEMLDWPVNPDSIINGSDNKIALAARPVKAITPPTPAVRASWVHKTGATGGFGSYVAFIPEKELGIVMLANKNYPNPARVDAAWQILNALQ

This experiment concerns the target Beta-lactamase (Escherichia coli (strain K12)) (UniProt P00811). Briefly: qHTS Inhibitors of AmpC Beta-Lactamase (assay with detergent). Note: nearly all actives have a fitted effect of over 25% in size. The note with it: AmpC hydrolysis of nitrocefin, absorbance 480 nm, 0.01% Triton; series mostly up to 114 µM. On the procedure:
NIH Molecular Libraries Probe Production Network [MLPCN] NIH Chemical Genomics Center [NCGC] Assay Provider: Professor Brian Shoichet, UCSF Assay Overview: This aggregation profiling approach exploits the sensitivity of aggregate formation to detergent. Inhibition of b-lactamase is measured in the presence and absence of 0.01% Triton X-100. This particular assay had the prescence of 0.01% Triton X-100. See Pubchem assay "Promiscuous and Specific Inhibitors of AmpC Beta-Lactamase (assay without detergent)" for related screen. Compounds that inhibit only in the absence of detergent are considered likely promiscuous aggregators. A screen of 1,030 compounds was performed in Brian Shoichet's lab in 96-well format. AmpC activity was measured by following the absorbance at 480 nm. Nitrocefin is a chromogenic substrate: while nitrocefin is yellow (lmax 390 nm), the product of its hydrolysis is red (lmax 486 nm, 17,000 M-1). AmpC beta lactamase was provided by Shoichet Lab, UCSF.
Buffer: 20 mM phosphate buffer, pH 7.0 Triton X-100: No Detergent screen: 0.0001%, Detergent screen: 0.01%. Reagents/Controls: Buffer in columns 3 and 4 as negative control (no enzyme). 5.3 nM AmpC in columns 1, 2, 5-48. Titration of UCSF compound 9 control (from 10 mM, then 1:2) pin-transferred to column 2. Column 1 is neutral (100% activity). Assay Steps: Six uL of reagents were dispensed to 1536-well Greiner black clear bottom plates. Compounds and controls (23 nL) were transferred via Kalypsys PinTool. The plates were incubated for 15 min at room temperature, and then 2 uL of 800 uM solution of nitrocefin was added to start the reaction. The plates were immediately transferred to and read every 20 seconds for 4 min on ViewLux (Perkin-Elmer) High-throughput CCD imager using 480 nm absorbance protocol. During dispense, reagent bottles were kept submerged into 4 deg C water bath. Keywords: NIH Roadmap, MLSCN, MLI, MLSMR, qHTS, NCGC, AmpC Beta-Lactamase, Aggregation
(qHTS replaces the single test concentration by a dilution series.)
Regarding `CCOc1ccc(C(=O)/C=C/c2cn(CC(O)CN3CCCCCC3)c3ccccc23)cc1` (centres undefined), the Potency entry was “inactive”.
Regarding `Fc1ccc(CSc2nc(NCc3ccccc3)c3ccccc3n2)cc1`, the Potency entry is “inactive”.
The value for `COc1ccc2c(Sc3ccc(C)cc3)c(C(=O)NC(C)c3ccccc3)[nH]c2c1` (centres undefined) was “inactive”; that for `CC1CCC(N2CC(=O)N(CCC3=CCCCC3)C(c3ccc(F)cc3)C2=O)CC1` (centres undefined) was “inactive”; that for `COc1ccc(-c2cc(C(F)(F)F)nc(SCC(=O)N(C)Cc3ccccc3)n2)cc1OC` was “inactive”.
The value for `Cc1ccc(NC2=C(Cl)C(=O)OC2OC(=O)c2ccccc2C)cc1` (centres undefined) was 6.31 µM (active); that for `CC(C)C(=O)NC(=S)Nc1ccccc1F` was “inactive”; that for `CCOc1ccc(CNC(=O)Cn2cc3c(n2)-c2c(oc(C(=O)N4CCCC4)c2C)CC3)cc1` was “inactive”.
The value for `O=C(CC(NCc1cccnc1)C(=O)O)Nc1ccc(O)cc1` (centres undefined) was “inactive”; that for `CSc1ccc(C2C(C(=O)Nc3ccccc3)=C(C)Nc3nc4ccccc4n32)cc1` (centres undefined) was “inactive”; that for `Cc1ccccc1C(=O)Nc1ccccc1NC(=O)c1ccccc1C` was “inactive”.
With `CCOC(=O)c1ccc(N2C(=O)c3[nH]nc(-c4ccccc4)c3C2c2ccc(C(C)C)cc2)cc1` (centres undefined), the Potency result was “inactive”.
The value for `Cc1ccc(Cl)cc1N1CCN(C(=O)c2cccn3c(=O)c4cc(Cl)ccc4nc23)CC1` was “inactive”; that for `O=C(COc1ccccc1F)Nc1ccc(C(=O)OCc2cc(=O)n3nc(C4CC4)sc3n2)cc1` was “inactive”.
The value for `CCCNC(=O)CCC(=O)N1Cc2ccccc2Oc2ncccc21` was “inactive”.
In the case of `Cn1c(=O)nc2n(-c3ccc(Br)cc3)c3cccc(Cl)c3cc-2c1=O`, the Potency entry was “inactive”.
Then `COCCCNC(=O)c1ccc(NC(=O)c2nsc3ccccc23)cc1`, with “inactive”.
Then `CC1=C(C(=O)OCc2ccc(C)cc2)C(c2ccccc2Cl)CC(=O)N1` (centres undefined), with “inactive”; and `COc1ccc2c(c1)c(N1CCCC1=O)c(C(=O)Nc1ccccc1C(F)(F)F)n2C`, with “inactive”.
The value for `O=C(Nc1ccc2nc(SCCOc3ccccc3)sc2c1)c1ccco1` was “inactive”; that for `COc1ccc(CCNC(=O)Cn2c(=O)cc(C(F)(F)F)c3c(C)nn(C)c32)c(OC)c1` was “inactive”; that for `CCN(CCCNC(=O)c1ccc(Sc2ccc(C)cc2)c(NC(C)=O)c1)c1cccc(C)c1` was “inactive”.
Take `Cn1cc(C(=O)NCc2ccccc2F)cn1`: the Potency entry was “inactive”.
Then `COc1cc(NC(=O)Cn2c(=O)n(Cc3ccco3)c(=O)c3oc4ccccc4c32)cc(OC)c1`, with “inactive”; and `Cc1ccc(CNS(=O)(=O)c2ccc(-c3cc(C(F)(F)F)on3)s2)cc1`, with “inactive”.
Turning to `CC(C)Sc1nnc([C@H](Cc2ccccc2)NC(=O)OC(C)(C)C)o1`, the Potency result was “inactive”.
With `Cc1oc2ncn(CC(C)C)c(=O)c2c1C(=O)N1CCN(c2ccccc2F)CC1`, the Potency entry is “inactive”.
`Cc1csc2nc(COC(=O)c3ccccc3NC(=O)c3ccccc3Cl)cc(=O)n12`: the Potency result was “inactive”.
The value for `Cc1c(C(=O)N2CCCC2)oc2c1-c1nn(CC(=O)NCc3ccc(OC(C)C)cc3)cc1CC2` was “inactive”; that for `CCOC(=O)c1c(C)[nH]c(CCC(=O)NCCCN2CCN(c3cc(C)ccc3C)CC2)c1C` was “inactive”.
Then `Cc1ccc(N(C(=O)CNC(=O)c2ccco2)C(C(=O)NC2CCCC2)c2ccncc2)cc1` (centres undefined), with 14.1 µM (active); and `COC(=O)c1cc(NC(=O)c2cnc(SC)nc2-c2ccccc2)cc(C(=O)OC)c1`, with “inactive”; and `COc1ccc(C2CC(=O)N(Cc3ccccc3C)c3c2c(C)nn3-c2nc(C)cc(C)n2)c(OC)c1` (centres undefined), with “inactive”.
Then `CC(=O)c1cccc(NC(=O)CSc2nc3c(c(=O)[nH]2)CCC3)c1`, with “inactive”.
As for `O=C(CSc1nccn1-c1ccc(F)cc1)Nc1cccc2ccccc12`, the Potency entry is “inactive”.
Then `CC(C)(C)c1ccc(C(=O)NCC(c2ccc(Cl)cc2)N2CCOCC2)cc1` (centres undefined), with “inactive”; and `COc1ccc(OCCCn2c(C3CC(=O)N(c4ccc(F)cc4)C3)nc3ccccc32)cc1` (centres undefined), with “inactive”; and `O=S(=O)(c1ccc2nc(NCc3ccccc3Cl)ccc2c1)N1CCCCC1`, with “inactive”.
As to `Cc1cccc(-n2ncc(C(=O)N3CCN(c4ccc(Cl)cc4)CC3)c2C2CCN(C(=O)OC(C)(C)C)CC2)c1`, the Potency result was “inactive”.
The value for `COc1ccc(-c2nc(C)c(CCNC(=O)c3ccc(C(F)(F)F)cc3)s2)cc1OC` was “inactive”; that for `CCCN(CCC)C(=O)C(Cc1ccccc1)NS(=O)(=O)c1ccc2c(c1)c(=O)n(C)c(=O)n2C` (centres undefined) was “inactive”; that for `COc1ccccc1C(=O)Nc1c(C(=O)Nc2ccc(C)cc2)oc2ccccc12` was “inactive”.
On to `O=C(CN1C(=O)COc2ccc(S(=O)(=O)N3CCCCCC3)cc21)N1CCN(c2cccc(C(F)(F)F)c2)CC1`, for which the Potency entry was “inactive”.
Then `CCOc1ccc(/C=C(\C#N)c2nc3ccccc3c(=O)[nH]2)cc1OC`, with “inactive”.
Regarding `Cc1oc2c(c1C(=O)Nc1ccc(F)c(F)c1)C1=NCCN1C=N2`, the Potency result was “inactive”.
With `COc1cc2nc(SCc3ccc(F)cc3)n3nc(CCn4c(C)nc5ccccc54)nc3c2cc1OC`, the Potency entry is “inactive”.
With `CCOC(=O)c1ccc(NC(=O)CCS(=O)(=O)c2ccc(C)cc2)cc1`, the Potency result is “inactive”.
The value for `Cn1c(=O)sc2cc(NS(=O)(=O)c3ccc(C(C)(C)C)cc3)ccc21` was “inactive”; that for `C[C@@H](NC(=O)OC(C)(C)C)c1nnc(S(=O)(=O)Cc2ccccc2)o1` was 8.91 µM (active).
In the case of `Cn1c2cc(B(O)O)sc2c2cnn(Cc3ccccc3F)c(=O)c21`, the Potency was 2.82 µM (active).
Consider `Cc1nn(Cc2ccc(F)cc2)c(C)c1NC(=O)c1cc(CC(C)C)on1`, for which the Potency result is “inactive”.
The value for `CC(Oc1ccccc1F)C(=O)NN` (centres undefined) was 79.4 µM (active); that for `CC1CCCN(c2cc3c(cc2F)c(=O)c(S(=O)(=O)c2cccc(Cl)c2)cn3Cc2ccccc2)C1` (centres undefined) was “inactive”; that for `CC1CCCN(Cc2c(O)ccc3c(=O)c(Oc4ccc(C(C)(C)C)cc4)c(C(F)(F)F)oc23)C1` (centres undefined) was “inactive”.
Then `O=S(=O)(NCC(c1ccccc1)N1CCc2ccccc21)c1ccccc1` (centres undefined), with “inactive”.
In the case of `CCCCN(CC)CCCNC(=O)Cn1ncc2c([nH]c3ccc(C)cc32)c1=O`, the Potency entry is “inactive”.
Then `Cc1ccccc1C(=O)O`, with “inactive”; and `Cc1cc2c(cc1S(=O)(=O)CCC(=O)Nc1ccc(OC(F)(F)F)cc1)OCC(=O)N2`, with “inactive”.
The value for `CCCN(C(=O)Cn1cc(S(=O)(=O)N2CCN(c3ccccc3F)CC2)c2ccccc2c1=O)c1cccc(C)c1` was “inactive”; that for `CC(C)c1ccc(NS(=O)(=O)c2ccc3[nH]cc(C(=O)NC4CCCC4)c(=O)c3c2)cc1` was “inactive”; that for `COc1ccc(-c2nc3nc(C)cc(C)n3c2Nc2c(C)cccc2C)cc1` was “inactive”.
Turning to `CCOc1ccc(NC(=O)CCc2c(C)nn(-c3ccc(N4CCCC4)nn3)c2C)cc1`, the Potency result is “inactive”.
Then `CCOc1cc(C(=O)NCCc2csc3nc(-c4ccc(C)cc4)nn23)cc(OCC)c1OCC`, with “inactive”.
Then `Cc1oc2ncnc(N3CCOCC3)c2c1C(=O)NCCc1ccccc1`, with “inactive”.
The value for `COc1ccccc1CNC(=O)CCn1c(=O)c2ccccc2n(CC(=O)Nc2cccc(Cl)c2)c1=O` was “inactive”.
In the case of `CCc1ccc(NC(=O)c2cnc3c(-c4ccccc4)c(C)nn3c2C)cc1`, the Potency result was “inactive”.
Turning to `O=C(CCS(=O)(=O)c1ccccc1)N(Cc1cccnc1)c1nc2c(F)cccc2s1`, the Potency result is “inactive”.
The value for `CCCCOc1ccc(CN2C(=O)C(=O)c3cc(Br)cc(C)c32)cc1OC` was “inactive”; that for `Cc1ccc(CNC(=O)CCc2c(C)nn(-c3ccc(N4CCCC4)nn3)c2C)cc1` was “inactive”; that for `COC(=O)C1=C(Nc2ccc(OC)cc2)C=C(C)C(C(=O)OC)C1c1ccc(C)cc1` (centres undefined) was “inactive”.
For `Cc1ccc(OCCSc2nc(-c3cccs3)nc3cc(=O)[nH]n23)cc1Cl`, the Potency entry was “inactive”.
As for `Cc1ccc2nc(-c3ccc(C)c(NC(=O)Cc4ccccc4)c3)oc2c1`, the Potency result was “inactive”.
Then `COc1ccc(C(=O)ON=C2c3ccccc3-c3ccccc32)cc1OC`, with “inactive”; and `CCCCn1cc(S(=O)(=O)c2ccc(OCC)cc2)c(=O)c2cc(OC)c(OC)cc21`, with “inactive”.
The value for `Cc1ccc(C)c(NC(=O)C2CCCN(S(=O)(=O)c3cn(C)cn3)C2)c1` (centres undefined) was “inactive”; that for `O=C(CN1CCCC1)N1CCN(c2ccccc2)CC1` was “inactive”.
Turning to `COc1ccc(N2C(=O)CSC23C(=O)N(Cc2cccc(F)c2)c2ccccc23)cc1Cl` (centres undefined), the Potency entry was “inactive”.
`O=C(CCc1ccccc1)NCc1ccc2c(c1)CCN2C(=O)c1ccccc1`: the Potency entry was “inactive”.
The value for `CCCNc1ncnc2c1c(-c1ccccc1)cn2-c1ccc(OCC)cc1` was “inactive”; that for `Cc1ccc2nc(COc3cccc(NC(=O)Nc4ccc(C)c(Cl)c4)c3)cc(=O)n2c1` was “inactive”; that for `CCOC(=O)c1ccc(NC(=O)C2CCN(S(=O)(=O)c3ccc4c(c3)CCCC(=O)N4)CC2)cc1` was “inactive”.
Then `Cc1ccc(-c2cnc(NCc3ccc(C(C)C)cc3)n2C)cc1`, with “inactive”; and `COc1ccc(-c2nnc(SCC(=O)Nc3ccccc3C)o2)cc1OC`, with “inactive”.
Then `O=C(Nc1ccc(S(=O)(=O)N2CCC(c3nc4ccccc4s3)CC2)cc1)c1ccccc1F`, with “inactive”; and `CCC1=Nc2cc(C(=O)NCCCOC(C)C)ccc2Sc2ccc(C)cc21`, with “inactive”.
As to `Cn1c(C(=O)Nc2cccc(C(F)(F)F)c2)cc2c(=O)n3ccccc3nc21`, the Potency entry was “inactive”.
For the compound `CCOC(=O)c1ccc(NC(=O)CSc2nc3c([nH]c4ccccc43)c(=O)n2C)cc1`, the Potency entry was “inactive”.
Then `Cc1ccccc1CNC(=O)Cn1c(C)c2cnn(-c3ccccc3)c(=O)c2c1C`, with “inactive”; and `CCOC(=O)c1sc(NC(=O)/C=C/c2ccc(C(C)C)cc2)c(C(=O)OCC)c1C`, with “inactive”.
The value for `Cc1ccc(-n2c3nc(=O)[nH]c(=O)c-3cc3c(Cl)cccc32)cc1` was “inactive”; that for `Cc1nn(C(=O)c2c(F)cccc2F)c(C)c1S(=O)(=O)N1CCOCC1` was “inactive”.
Then `COC(=O)CN1C(=O)CSc2ccc(S(=O)(=O)Nc3cc(C)ccc3C)cc21`, with “inactive”.
`O=C(Cn1cc(SCc2ccccc2)c2ccccc21)N1CCCCC1`: the Potency result is “inactive”.
On to `COc1ccc(NS(=O)(=O)c2ccc(N3CCOCC3)c(NC(=O)c3ccccc3Br)c2)cc1`, for which the Potency result was “inactive”.
